Inconclusive results are not listed. Unmarked numbers belong to inactive results. The source made the active and inactive calls. Calls follow the shape of the dose curve; as a rule, active = well fitted cell-killing curve with a large enough effect; inconclusive = small, poorly fitted or top-dose-only effect; inactive = flat fitted curve, though single readings scatter.
test: Vero cells viability qHTS for Zika virus inhibitors (AID 1347167); conditions: cytotoxicity counter-screen (Zika); series mostly up to 45.9 µM; activity change, negative = cytotoxicity: at the top concentration
Text: Avindra Nath, Ph.D., National Institute of Neurological Disorders and Stroke (NINDS), Bethesda, MD
Radhakrishnan Padmanabhan, Ph.D., Georgetown University (GU), Washington D.C.
Zika Virus causes congenital defects, including microcephaly and is associated with Guillain-Barre syndrome, eningoencephalitis and myelitis in infected adult. […] Using a target-based approach, we hope to establish a screening paradigm to uncover novel, cell-active NS2B-NS3 protease (Zika Virus) specific inhibitors from NCATS' collection of small molecules using qHTS.
Four assay panel was created to identify potential Zika Virus inhibitors. Namely, (1) GU unlinked NS2B-NS3 AMC tagged protease qHTS, (2) GU unlinked NS2B-NS3 Rhodamine tagged protease qHTS, (3) NINDS linked NS2B-NS3 AMC tagged protease qHTS, (4) NINDS linked NS2B-NS3 Rhodamine tagged protease qHTS. Identified inhibitors were screened against the Vero and HepG2 cell viability assays using CellTiter Glo to exclude cytotoxic compounds.
Early Translation Branch (ETB)
National Center for Advancing Translational Sciences (NCATS), Rockville, MD
National Institute of Health (NIH), Bethesda, Maryland
Vero and HepG2 Cell Viability Assay:
Vero and HepG2 cell cytotoxicity were determined using a luminescent readout with CellTiter Glo reagent (Promega, Madison, WI), which is based on measuring the ATP content within cells. Briefly, 4 microL of Vero or HepG2 cells at 2.5 x 10^5 cells/mL in DMEM containing 4% FBS were dispensed into 1536-well solid bottom tissue treated white plate using a Multidrop Combi dispenser (Thermo Scientific). Plates were incubated at 37 degrees C, 95% humidity, and 5% CO2 overnight to allow for cell attachment. Compounds were dissolved in DMSO at different concentrations and transferred via pintool (Wako Automation), for a final concentration of 0.029 µM - 57 microM. Plates were again incubated for 24 to 48 hours, followed by a 2 microL addition of CellTiter Glo. Finally, plates were incubated for 30 minutes at 37 degrees C and 5% CO2 before being read on a ViewLux (Perkin Elmer) for luminescence.
% is scaled to controls: 0 for no effect and ±100 for the full control effect.

SMILES | activity change, negative = cytotoxicity | outcome
COCC(=O)NCC=Cc1ccc2ncnc(Nc3ccc(Oc4ccc(C)nc4)c(C)c3)c2c1 | -3.74% | 
O=C(C1CC1)N1CC[C@@H](Cn2c(-c3ccc(-c4ccc5occc5c4)cc3)nc3cnccc32)C1 | -9.13% | 
COc1ccc(-c2ccc3c(N4CCOCC4)nc(N4C[C@@H](C)O[C@@H](C)C4)nc3n2)cc1CO | -3.5% | 
CCCCNc1cc(C(=O)O)cc(S(N)(=O)=O)c1Oc1ccccc1 | -0.938% | 
Cn1cnc([N+](=O)[O-])c1Sc1ncnc2nc[nH]c12 |  | inactive
O=c1n(CCCN2CCN(c3cccc(Cl)c3)CC2)nc2ccccn12 | -1.48% | 
COc1ccccc1-c1cccc(-c2c(O)c3cc(C#N)c(Cl)cc3[nH]c2=O)c1 | -3.96% | 
CCn1cc(C(=O)O)c(=O)c2cc(F)c(N3CCNC(C)C3)c(F)c21 (stereo not given) |  | inactive
CCCc1nc2c(C)cc(-c3nc4ccccc4n3C)cc2n1Cc1ccc(-c2ccccc2C(=O)O)cc1 | -5.33% | 
CN1CCN(CCCN2c3ccccc3Sc3ccc(C(F)(F)F)cc32)CC1 | -6.36% | 
Cc1[nH]c(=O)c(C#N)cc1-c1ccncc1 | -1.22% | 
Cc1[nH]c(=O)c(C#N)cc1-c1ccc2nccn2c1 | -2.53% | 
Cc1cc(SCc2sc(-c3ccc(C(F)(F)F)cc3)nc2C)ccc1OCC(=O)O | -0.118% | 
CCN(CC)CCCC(C)Nc1ccnc2cc(Cl)ccc12 (stereo not given) | -7% | 
CC(C)(Sc1ccc(CCN(CCCCC2CCCCC2)C(=O)NC2CCCCC2)cc1)C(=O)O |  | inactive
